Laboratory results as given in PubChem BioAssay (Tox21).
Several values for one entry are separate records, joined by “and”; a condition that tells them apart may be missing. Equal entries are not always repeated. Records with an inconclusive call do not appear. A call without a number means that no potency is given here. Where a structure was tested more than once in an assay, its records may differ in their call. Activity calls are given as the source filed them. Unless noted, the call rests on the fitted dose curve; in most records, active means well fitted curve in the direction sought with a large enough effect in the repeat runs; inconclusive means weak or mixed curves; inactive means no such curve, though single readings can be large; an effect the other way counts as inactive or inconclusive.

Tests used:
[1] = qHTS assay to identify small molecule antagonists of the sonic hedgehog signaling (Shh) pathway (AID 1259369; calls by dose curve; further: nearly all actives have a fitted effect of over 45% in size; further: potency means the concentration at half of the fitted maximal effect)
In short: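 NIH/3T3-derived 3T3Gli1-Luc cells with stably integrated Gli1-Luc reporter were preincubated 4hr at 37 C, then given compounds in DMSO plus Shh conditioned medium and incubated 24hr. Firefly luciferase luminescence read after 30min reagent at room temperature.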

[2] = target: Estrogen receptor beta (Homo sapiens) (UniProt Q92731); assay: qHTS assay to identify small molecule agonists of the estrogen receptor beta (ER-beta) signaling pathway (AID 1259377; active means well fitted activation curve with a large enough effect in the signal ratio in the repeat runs, not every such curve was filed as active; the % refers to the signal ratio)
Sequence of Estrogen receptor beta (Homo sapiens) (Q92731 whole entry, looked up, the tested form may be a part): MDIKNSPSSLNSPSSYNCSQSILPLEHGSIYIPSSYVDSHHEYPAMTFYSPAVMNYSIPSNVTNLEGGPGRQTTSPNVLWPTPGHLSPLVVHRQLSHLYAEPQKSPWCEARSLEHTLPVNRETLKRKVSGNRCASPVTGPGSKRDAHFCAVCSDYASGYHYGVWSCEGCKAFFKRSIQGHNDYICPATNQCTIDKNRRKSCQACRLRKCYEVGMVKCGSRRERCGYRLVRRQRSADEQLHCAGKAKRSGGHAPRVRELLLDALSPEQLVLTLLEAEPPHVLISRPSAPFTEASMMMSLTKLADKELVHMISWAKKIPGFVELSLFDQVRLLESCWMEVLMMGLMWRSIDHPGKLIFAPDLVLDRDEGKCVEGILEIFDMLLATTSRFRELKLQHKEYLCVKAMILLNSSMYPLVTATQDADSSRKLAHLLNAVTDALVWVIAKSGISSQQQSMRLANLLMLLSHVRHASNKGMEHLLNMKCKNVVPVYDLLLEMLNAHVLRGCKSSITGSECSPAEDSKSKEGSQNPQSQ
In short: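 Agonist mode cell assay in GripTite HEK293T cells expressing an ER-beta fusion that drives beta-lactamase from an Upstream Activator Sequence; 16 hr compound exposure at 37C, then 2 h LiveBLAzer B/G FRET substrate at room temperature, fluorescence read-out.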

[3] = target: Estrogen receptor beta (Homo sapiens) (UniProt Q92731); assay: qHTS assay to identify small molecule antagonists of the estrogen receptor beta (ER-beta) signaling pathway (AID 1259378; active means well fitted inhibition curve with a large enough effect in the signal ratio in the repeat runs, not every such curve was filed as active; the % refers to the signal ratio)
In short: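 ER-beta-UAS-bla HEK293T cells in 2% charcoal-stripped FBS medium treated with compound plus 1nM final 17-beta-estradiol for 16 hr at 37C. Beta-lactamase reporter read by FRET substrate fluorescence after 2 hours at room temperature.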

[4] = qHTS assay to identify small molecule agonists of the androgen receptor (AR) signaling pathway in the presence of an antagonist - cell viability counter screen (AID 1259379); further: series mostly up to about 92 µM; nearly all actives have a fitted effect of over 25% in size
In short: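 MDA-kb2 human breast carcinoma cells (stable MMTV-luciferase, AR/GR responsive) were seeded 3,000 cells/well, pre-incubated 5 hr at 37C without CO2, then given 3.0uM nilutamide and compounds at 15 concentrations for 16 hr. Viability was read by CellTiter-Fluor fluorescence.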

[5] = qHTS assay to identify small molecule agonists of the estrogen receptor beta (ER-beta) signaling pathway - cell viability counter screen (AID 1259380); further: nearly all actives have a fitted effect of over 30% in size
In short: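 ER-beta-UAS-bla HEK293T cells in medium with 2% charcoal-stripped FBS were preincubated 6 hr at 37C, dosed with compound in DMSO for 16 hr, then after the bla read, CellTiter-Glo was added for 30 min at room temperature; luminescence recorded.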

[6] = qHTS assay to identify small molecule antagonists of the estrogen receptor beta (ER-beta) signaling pathway - cell viability counter screen (AID 1259382); further: series mostly up to about 92 µM; nearly all actives have a fitted effect of over 55% in size
In short: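 ER-beta-UAS-bla HEK293T cells (2,000/well, 2% charcoal-stripped FBS) were pre-incubated 6 hr at 37C, then given compound plus 1nM final 17-beta-estradiol for 16 hr. Viability was read in the same wells by CellTiter-Glo luminescence after 30 min at room temperature.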

[7] = target: Estrogen receptor (Homo sapiens) (UniProt P03372); assay: qHTS assay to identify small molecule agonists of the estrogen receptor alpha (ER-alpha) signaling pathway in the presence of an antagonist (AID 1259383; calls by dose curve; further: nearly all actives have a fitted effect of over 15% in size; further: potency means the concentration at half of the fitted maximal effect; on activation: top concentration of the series differs between compounds)
Sequence of Estrogen receptor (Homo sapiens) (P03372 whole entry, looked up): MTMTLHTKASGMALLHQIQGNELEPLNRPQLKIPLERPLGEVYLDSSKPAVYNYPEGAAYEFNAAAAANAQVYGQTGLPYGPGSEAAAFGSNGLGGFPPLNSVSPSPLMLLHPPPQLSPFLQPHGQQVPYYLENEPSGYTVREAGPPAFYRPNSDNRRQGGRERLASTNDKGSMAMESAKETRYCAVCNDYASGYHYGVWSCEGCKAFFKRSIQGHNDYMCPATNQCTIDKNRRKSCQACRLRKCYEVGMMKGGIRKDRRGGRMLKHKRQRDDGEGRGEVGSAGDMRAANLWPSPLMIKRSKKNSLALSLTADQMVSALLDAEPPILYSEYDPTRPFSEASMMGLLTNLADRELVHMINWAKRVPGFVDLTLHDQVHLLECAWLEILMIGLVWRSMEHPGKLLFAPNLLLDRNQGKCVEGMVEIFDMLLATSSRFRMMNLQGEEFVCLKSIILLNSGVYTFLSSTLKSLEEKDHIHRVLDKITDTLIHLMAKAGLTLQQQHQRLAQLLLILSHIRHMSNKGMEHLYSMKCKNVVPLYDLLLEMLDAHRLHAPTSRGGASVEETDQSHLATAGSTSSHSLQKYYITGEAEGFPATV
In short: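 VM7Luc4E2 cells (endogenous full-length ER-alpha, 4×ERE-luciferase) were precultured 5 days in phenol red-free medium with 10% charcoal-stripped FBS, given 10.0nM ICI-182,780 (final), then treated with compounds at 15 concentrations for 22hr at 37C; luminescence read with ONE-Glo.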

[8] = qHTS assay to identify small molecule agonists or antagonists of the thyroid stimulating hormone receptor (TSHR) signaling pathway - wild type cell line counter screen (AID 1259384; calls by dose curve)
In short: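 Wild-type Hek293 cells, 800/well, 18 h at 37C, then compound with Ro20-1724 for 30 min RT. cAMP by HTRF (cAMP-d2/anti-cAMP cryptate), 1 h RT, fluorescence read. 15 concentrations, triplicates.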

[9] = target: Thyrotropin receptor (Homo sapiens) (UniProt P16473); assay: qHTS assay to identify small molecule antagonists of the thyroid stimulating hormone receptor (TSHR) signaling pathway (AID 1259385; calls by dose curve; further: nearly all actives have a fitted effect of over 20% in size)
Sequence of Thyrotropin receptor (Homo sapiens) (P16473 whole entry, looked up): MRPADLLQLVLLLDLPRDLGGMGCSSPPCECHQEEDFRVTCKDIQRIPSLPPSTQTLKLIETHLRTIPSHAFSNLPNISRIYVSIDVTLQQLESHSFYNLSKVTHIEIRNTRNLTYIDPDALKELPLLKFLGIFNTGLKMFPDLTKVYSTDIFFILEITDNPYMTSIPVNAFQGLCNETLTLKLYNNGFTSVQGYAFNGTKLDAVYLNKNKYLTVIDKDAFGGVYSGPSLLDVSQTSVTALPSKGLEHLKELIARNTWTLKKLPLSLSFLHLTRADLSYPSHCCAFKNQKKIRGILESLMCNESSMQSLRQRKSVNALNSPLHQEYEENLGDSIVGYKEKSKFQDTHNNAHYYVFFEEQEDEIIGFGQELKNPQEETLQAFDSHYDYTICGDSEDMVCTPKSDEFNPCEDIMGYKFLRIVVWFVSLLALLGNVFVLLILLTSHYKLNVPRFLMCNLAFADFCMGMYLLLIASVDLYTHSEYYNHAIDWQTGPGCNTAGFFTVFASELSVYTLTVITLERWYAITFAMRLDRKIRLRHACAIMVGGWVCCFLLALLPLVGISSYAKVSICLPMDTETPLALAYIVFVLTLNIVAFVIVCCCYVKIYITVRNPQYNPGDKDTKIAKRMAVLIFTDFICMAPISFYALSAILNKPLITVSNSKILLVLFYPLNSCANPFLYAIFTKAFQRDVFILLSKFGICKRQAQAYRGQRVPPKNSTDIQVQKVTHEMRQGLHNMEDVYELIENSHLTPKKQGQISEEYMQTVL
In short: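 TSHR-HEK293 cells (800/well) plated 18 h, then compounds with Ro20-1724 and TSH at 1.5 ng/mL final, 30 min at room temperature. cAMP quantified by HTRF (cAMP-d2/anti-cAMP-cryptate, 1 h); 15 concentrations in triplicate.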

[10] = qHTS assay to identify small molecule agonists of the estrogen receptor alpha (ER-alpha) signaling pathway in the presence of an antagonist - cell viability counter screen (AID 1259386);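 further: series mostly up to about 92 µM; cells exposed to compounds for 22 h at 37 °C before the viability read; nearly all actives have a fitted effect of over 30% in size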
In short: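 VM7Luc4E2 cells (endogenous full-length ER-alpha, 4×ERE-luciferase) were held 5 days in phenol red-free medium with 10% charcoal-stripped FBS, plated, then given 10.0nM ICI-182,780 and compounds at 15 concentrations for 22hr at 37C; viability read by CellTiter-Fluor fluorescence.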

[11] = target: Progesterone receptor (Homo sapiens) (UniProt P06401); assay: qHTS assay to identify small molecule agonists of the progesterone receptor (PR) signaling pathway (AID 1346784; calls by dose curve; further: nearly all actives have a fitted effect of over 30% in size)
Sequence of Progesterone receptor (Homo sapiens) (P06401 whole entry, looked up): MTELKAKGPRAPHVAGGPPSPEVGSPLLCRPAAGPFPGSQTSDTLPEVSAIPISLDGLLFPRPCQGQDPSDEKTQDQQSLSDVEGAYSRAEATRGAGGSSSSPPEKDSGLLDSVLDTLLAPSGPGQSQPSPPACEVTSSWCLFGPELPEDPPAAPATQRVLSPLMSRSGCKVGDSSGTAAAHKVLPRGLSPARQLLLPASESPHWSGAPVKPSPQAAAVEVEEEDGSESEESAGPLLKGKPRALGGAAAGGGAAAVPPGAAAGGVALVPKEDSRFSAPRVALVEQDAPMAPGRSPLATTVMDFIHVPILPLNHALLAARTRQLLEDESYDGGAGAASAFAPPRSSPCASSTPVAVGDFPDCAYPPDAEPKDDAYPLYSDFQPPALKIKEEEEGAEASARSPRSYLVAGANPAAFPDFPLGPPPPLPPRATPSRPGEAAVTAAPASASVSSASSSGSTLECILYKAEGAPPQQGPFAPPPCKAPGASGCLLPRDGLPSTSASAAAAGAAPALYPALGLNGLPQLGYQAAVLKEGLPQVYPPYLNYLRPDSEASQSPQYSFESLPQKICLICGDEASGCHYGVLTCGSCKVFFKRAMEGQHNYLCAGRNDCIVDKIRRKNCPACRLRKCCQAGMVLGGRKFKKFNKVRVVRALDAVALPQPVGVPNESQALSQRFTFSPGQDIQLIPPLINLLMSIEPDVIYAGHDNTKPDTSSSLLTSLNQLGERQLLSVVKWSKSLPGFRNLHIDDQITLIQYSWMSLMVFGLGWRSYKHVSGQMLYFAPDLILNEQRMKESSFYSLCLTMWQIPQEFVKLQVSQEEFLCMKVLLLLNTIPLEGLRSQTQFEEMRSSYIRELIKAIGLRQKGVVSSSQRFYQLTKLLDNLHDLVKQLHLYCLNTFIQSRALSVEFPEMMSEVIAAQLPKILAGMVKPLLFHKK
In short: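 Cells (PR-UAS-bla HEK 293T, GripTite) were plated in assay medium containing 2% charcoal-stripped FBS and incubated 6 hr. Test compounds in DMSO were added for 16 hr at 37C. FRET substrate was then loaded for 2 hr at room temperature before fluorescence reading.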

[12] = target: Progesterone receptor (Homo sapiens) (UniProt P06401); assay: qHTS assay to identify small molecule antagonists of the progesterone receptor (PR) signaling pathway (AID 1346795; active means well fitted inhibition curve with a large enough effect in the signal ratio in the repeat runs, not every such curve was filed as active; the % refers to the signal ratio)
In short: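 Antagonist mode: compounds tested against 1 nM (final) promegestone stimulation in HEK293T cells expressing PR-UAS-bla reporter, 16 hr at 37C, 5% CO2; beta-lactamase activity detected via B/G FRET substrate after 2 hr at room temperature.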

[13] = qHTS assay to identify small molecule antagonists of the progesterone receptor (PR) signaling pathway - cell viability counter screen (AID 1346798); further: series mostly up to about 92 µM; nearly all actives have a fitted effect of over 50% in size
In short: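 Counter screen for cytotoxicity: viability of PR-UAS-bla HEK293T cells was measured with CellTiter-Glo luminescence following 16 hr compound exposure in the presence of R5020.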

[14] = qHTS assay to identify small molecule antagonists of the TGF-beta/Smad signaling pathway - cell viability counter screen (AID 1346824); further: nearly all actives have a fitted effect of over 50% in size
In short: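 SBE-bla HEK 293T cells, incubated overnight, then compound plus 0.25 ng/mL TGF-beta1 (stock added) for 5 hr at 37 C. Viability was read in the same wells by CellTiter-Glo luminescence after 30 min at room temperature.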

[15] = qHTS assay to identify small molecule agonists of the TGF-beta/Smad signaling pathway - cell viability counter screen (AID 1346829); further: top concentration of the series differs between compounds; nearly all actives have a fitted effect of over 45% in size
In short: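 Here the cytotoxicity of library compounds is measured in SBE-bla HEK 293T cells treated for 5 hr, using CellTiter-Glo added to wells already read for the beta-lactamase reporter.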

[16] = qHTS assay to identify small molecule agonists of the TGF-beta/Smad signaling pathway (AID 1346859; active means well fitted activation curve with a large enough effect in the signal ratio in the repeat runs, not every such curve was filed as active; the % refers to the signal ratio; further: series mostly up to about 77 µM)
In short: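 Reporter line: HEK 293T with stably integrated SBE-controlled beta-lactamase. Compound exposure lasts 5 hr at 37 C and 5% CO2; substrate loading follows for 2 hr at room temperature, with emission read at 460 and 530 nm.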

[17] = target: Thyrotropin-releasing hormone receptor (Homo sapiens) (UniProt P34981); assay: qHTS assay to identify small molecule antagonists of the thyrotropin-releasing hormone receptor (TRHR) signaling pathway (AID 1346877; active means well fitted inhibition curve with a large enough effect in the repeat runs, not every such curve was filed as active; further: series mostly up to about 51 µM)
Sequence of Thyrotropin-releasing hormone receptor (Homo sapiens) (P34981 whole entry, looked up): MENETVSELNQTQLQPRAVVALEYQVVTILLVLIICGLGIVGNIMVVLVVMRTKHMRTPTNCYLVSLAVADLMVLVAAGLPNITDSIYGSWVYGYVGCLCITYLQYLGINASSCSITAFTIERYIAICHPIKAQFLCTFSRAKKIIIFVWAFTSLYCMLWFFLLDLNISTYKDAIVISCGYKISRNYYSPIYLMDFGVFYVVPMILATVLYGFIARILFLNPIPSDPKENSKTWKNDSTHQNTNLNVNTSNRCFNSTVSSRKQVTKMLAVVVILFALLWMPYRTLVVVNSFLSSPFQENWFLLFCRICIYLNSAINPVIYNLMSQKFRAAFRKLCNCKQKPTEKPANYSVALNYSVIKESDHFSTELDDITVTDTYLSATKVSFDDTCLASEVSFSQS
In short: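 TRHR-expressing HEK293 cells were seeded, cultured 18 h at 37 °C, then loaded with calcium dye for 2 h. Compounds were pre-incubated 5 min at room temperature before 1 nM TRH (final) was added, and kinetic fluorescence was recorded for 3 min.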

[18] = target: Thyrotropin-releasing hormone receptor (Homo sapiens) (UniProt P34981); assay: qHTS assay to identify small molecule agonists of the thyrotropin-releasing hormone receptor (TRHR) signaling pathway (AID 1346891; calls by dose curve; further: series mostly up to about 58 µM)
In short: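 Cells: TRHR-Hek293, seeded and incubated 18 h. Dye loading: 2 h at 37 °C. Compound added from DMSO stock by pin tool. Read-out: kinetic calcium fluorescence over 3 min.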

[19] = target: Androgen receptor (Homo sapiens) (UniProt P10275); assay: qHTS assay to identify small molecule agonists of the androgen receptor (AR) signaling pathway in the presence of an antagonist (AID 1259381; calls by dose curve; further: nearly all actives have a fitted effect of over 15% in size)
Sequence of Androgen receptor (Homo sapiens) (P10275 whole entry, looked up): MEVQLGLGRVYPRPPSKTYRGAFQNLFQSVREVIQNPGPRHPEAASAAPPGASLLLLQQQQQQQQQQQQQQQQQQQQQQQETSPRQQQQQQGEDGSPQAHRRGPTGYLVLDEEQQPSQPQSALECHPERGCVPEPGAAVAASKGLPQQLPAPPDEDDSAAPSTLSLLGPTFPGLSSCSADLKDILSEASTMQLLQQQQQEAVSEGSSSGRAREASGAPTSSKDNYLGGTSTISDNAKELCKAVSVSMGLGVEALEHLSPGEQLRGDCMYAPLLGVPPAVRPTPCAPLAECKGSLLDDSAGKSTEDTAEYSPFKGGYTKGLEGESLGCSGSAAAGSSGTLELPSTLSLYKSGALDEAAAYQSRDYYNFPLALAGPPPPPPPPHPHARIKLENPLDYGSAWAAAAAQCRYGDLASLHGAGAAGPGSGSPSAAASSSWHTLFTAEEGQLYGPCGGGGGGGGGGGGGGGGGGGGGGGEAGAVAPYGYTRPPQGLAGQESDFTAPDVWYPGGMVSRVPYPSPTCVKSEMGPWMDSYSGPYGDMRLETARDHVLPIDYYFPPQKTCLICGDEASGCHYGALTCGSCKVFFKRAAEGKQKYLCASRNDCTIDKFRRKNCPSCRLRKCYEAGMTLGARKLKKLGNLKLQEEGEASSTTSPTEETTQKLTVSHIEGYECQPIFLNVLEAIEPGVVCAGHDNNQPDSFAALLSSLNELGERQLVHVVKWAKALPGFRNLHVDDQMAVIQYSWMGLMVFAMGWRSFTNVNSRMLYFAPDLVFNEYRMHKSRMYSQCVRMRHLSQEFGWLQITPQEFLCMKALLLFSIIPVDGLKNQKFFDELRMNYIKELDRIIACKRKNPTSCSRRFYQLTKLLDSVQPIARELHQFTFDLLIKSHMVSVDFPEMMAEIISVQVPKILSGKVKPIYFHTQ
In short: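 MDA-kb2 human breast carcinoma cells carrying an MMTV-luciferase reporter (AR- and GR-responsive) were treated with compounds at 15 concentrations plus 3.0uM final nilutamide for 16hr at 37C without CO2; luminescence was read after ONE-Glo addition.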

[20] = qHTS assay to identify small molecule agonists of the progesterone receptor (PR) signaling pathway - cell viability counter screen (AID 1346799; calls by dose curve; further: nearly all actives have a fitted effect of over 45% in size)
In short: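 Cells (PR-UAS-bla HEK293T) are plated at 3,000/well in 2% charcoal-stripped FBS medium, rested 6 hr, dosed and incubated 16 hr at 37C. CellTiter-Glo is then added and luminescence measured after 30 min at room temperature.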

Structure (SMILES) | Potency [1] | Potency [2] | Potency [3] | Potency [4] | Potency [5] | Potency [6] | Potency [7] | Potency [8] | Potency [9] | Potency [10] | Potency [11] | Potency [12] | Potency [13] | Potency [14] | Potency [15] | Potency [16] | Potency [17] | outcome [18] | outcome [19] | Potency [20]
N#CCC(=O)O | inactive and 54.5 µM (active) | inactive | inactive | inactive | inactive | inactive | inactive | inactive | inactive | inactive | inactive | inactive | inactive | inactive | inactive | inactive | inactive | inactive | – | –
O=[N+]([O-])c1cc(C(F)(F)F)ccc1Cl | inactive | inactive | inactive | inactive | – | inactive | – | inactive | inactive | inactive | inactive | – | inactive | – | inactive | inactive | inactive | inactive | inactive | –
CC(=O)C(C)C | inactive | inactive | inactive | inactive | inactive | inactive | inactive | – | – | inactive | inactive | inactive | inactive | inactive | inactive | inactive | inactive | inactive | – | inactive
O=C(O)Cc1c[nH]c2ccccc12 | inactive | inactive | inactive | inactive | inactive | inactive | – | inactive | inactive | inactive | inactive | inactive | inactive | inactive | inactive | – | – | – | – | inactive
CCCCCCCC(=O)O | inactive | inactive | inactive | inactive | – | inactive | 26.3 µM (active) and inactive | – | – | inactive | inactive | inactive | inactive | inactive | inactive | – | – | – | – | –
CCc1cccc(CC)c1N | inactive | inactive | inactive | inactive | inactive | inactive | inactive | inactive | inactive | inactive | inactive | inactive | inactive | – | inactive | inactive | – | – | inactive | –
NC1CCCCC1N (stereo not given) | inactive | inactive | inactive | inactive | inactive | inactive | – | inactive | inactive | inactive | inactive | inactive | inactive | – | inactive | – | – | – | – | –
CCCCCCCCO | inactive | inactive | inactive | inactive | – | inactive | inactive | inactive | inactive | inactive | inactive | – | inactive | inactive | inactive | – | – | – | – | inactive
CC(C)(CO)CO | inactive | inactive | inactive | inactive | inactive | inactive | inactive | inactive | inactive | inactive | inactive | inactive | inactive | inactive | inactive | inactive | inactive | inactive | inactive | inactive
CC(=O)CC(=O)N(C)C | inactive | inactive | inactive | inactive | inactive | inactive | inactive | inactive | inactive | inactive | inactive | – | inactive | – | inactive | inactive | inactive | inactive | – | –
COC(=O)OC | inactive | inactive | inactive | inactive | inactive | inactive | – | inactive | inactive | inactive | inactive | – | inactive | inactive | inactive | inactive | inactive | inactive | – | inactive
CCCN(CCC)C(=O)SCC | inactive | inactive | inactive | inactive | inactive | inactive | inactive | inactive | inactive | inactive | inactive | – | inactive | inactive | inactive | – | inactive | inactive | inactive | inactive
CCOC(=O)c1ccc(O)cc1 | inactive | – | inactive | inactive | inactive | inactive | inactive | inactive | inactive | inactive | inactive | inactive | inactive | inactive | inactive | – | inactive | inactive | – | –
CCCCCCCCC(=O)O | inactive | inactive | inactive | inactive | inactive | inactive | inactive | inactive | inactive | inactive | inactive | – | inactive | inactive | inactive | – | inactive | inactive | – | inactive
CN1Cc2c(N)cccc2C(c2ccccc2)C1 (stereo not given) | inactive | inactive | inactive | inactive | – | inactive | – | inactive | inactive | inactive | inactive | – | inactive | – | inactive | – | – | – | – | –
NCCNCCNCCN | inactive | – | inactive | inactive | inactive | inactive | – | inactive | inactive | inactive | inactive | inactive | inactive | inactive | inactive | – | inactive | inactive | – | –
CCN(CC)CCNC(=O)c1ccc(N)cc1 | inactive | inactive | inactive | inactive | inactive | inactive | – | inactive | inactive | inactive | inactive | inactive | inactive | – | inactive | – | – | – | – | –
CCCCCCC(=O)O | inactive | inactive | inactive | inactive | inactive | inactive | inactive | inactive | inactive | inactive | inactive | inactive | inactive | inactive | inactive | inactive | – | – | – | inactive
